# Reference: PubChem BioAssay (EPA / NIEHS)
# Several values for one entry are separate records, joined by “and”; a condition that tells them apart may be missing. Equal values may be shown once. Where a structure was tested more than once in an assay, its records may differ in their call. Activity calls are given as the source filed them. Rule for the calls: active = hit-call score of the fitted dose curve at least 0.9, where 1 is the maximum; inactive = score below 0.9.
# Assays:
# [1] = read-out: Interleukin-6 (IL6), IL6 (gene 3569); test: BSK_CASM3C_IL6: BioMAP Diversity Plus: CASM3C Assay for Interleukin-6 (IL6) Biomarker Activity for (AID 2283040); details: primary human coronary artery smooth muscle cells; actives raise or lower the signal
# [2] = read-out: Tissue plasminogen activator (tPA), PLAT (gene 5327); test: BSK_BE3C_tPA: BioMAP Diversity Plus: BE3C Assay for Tissue plasminogen activator (tPA) Biomarker Activity (AID 2283041); details: primary human bronchial epithelial cells; actives raise or lower the signal;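 for outcome: tPA level quantified by ELISA one day after compound addition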
# Method in brief: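 Gain- or loss-of-signal in tPA, measured by ELISA, derived by bidirectional fitting against DMSO. Cells: human primary bronchial epithelial; read at 24 h after chemical dosing.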
# [3] = read-out: Interleukin-8 (IL8), CXCL8 (gene 3576); test: BSK_CASM3C_IL8: BioMAP Diversity Plus: CASM3C Assay for Interleukin-8 (IL8) Biomarker Activity (AID 2283042); details: primary human coronary artery smooth muscle cells; actives raise or lower the signal;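 note: IL-8 protein level quantified by ELISA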
# [4] = read-out: Human Leukocyte Antigen - DR isotype (HLADR), HLA-DRA (gene 3122); test: BSK_CASM3C_HLADR: BioMAP Diversity Plus: CASM3C Assay for Human Leukocyte Antigen - DR isotype (HLADR) Biomarker Activity (AID 2283043); details: primary human coronary artery smooth muscle cells; actives raise or lower the signal;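 note: cell-surface HLA-DR protein level quantified by ELISA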
# [5] = read-out: Macrophage colony-stimulating factor (MCSF), CSF1 (gene 1435); test: BSK_CASM3C_MCSF: BioMAP Diversity Plus: CASM3C Assay for Macrophage colony-stimulating factor (MCSF) Biomarker Activity (AID 2283044); details: primary human coronary artery smooth muscle cells; actives raise or lower the signal;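 note: M-CSF protein amount quantified by ELISA after 24 h exposure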
# [6] = read-out: Low-density lipoprotein receptor (LDLR), LDLR (gene 3949); test: BSK_CASM3C_LDLR: BioMAP Diversity Plus: CASM3C Assay for Low-density lipoprotein receptor (LDLR) Biomarker Activity (AID 2283045); details: primary human coronary artery smooth muscle cells; actives raise or lower the signal;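 note: LDLR protein level on the cell surface quantified by ELISA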
# [7] = read-out: Monocyte Chemoattractant Protein-1 (MCP1), CCL2 (gene 6347); test: BSK_CASM3C_MCP1: BioMAP Diversity Plus: CASM3C Assay for Monocyte Chemoattractant Protein-1 (MCP1) Biomarker Activity (AID 2283046); details: primary human coronary artery smooth muscle cells; actives raise or lower the signal;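 note: MCP-1 level quantified by ELISA 24 h after dosing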
# [8] = BSK_CASM3C_Proliferation: Cell Proliferation Assessment in the BioMAP Diversity Plus: CASM3C Assay (AID 2283047); details: primary human coronary artery smooth muscle cells;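 note: sulforhodamine B total protein stain as relative cell number at 560 nm; sub-confluent cells exposed 48 h before staining; fitted both ways against DMSO so gain or loss of cell number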
# [9] = read-out: Monokine induced gamma interferon (MIG), CXCL9 (gene 4283); test: BSK_CASM3C_MIG: BioMAP Diversity Plus: CASM3C Assay for Monokine induced gamma interferon (MIG) Biomarker Activity (AID 2283048); details: primary human coronary artery smooth muscle cells; actives raise or lower the signal;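 note: MIG protein level measured by ELISA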
# [10] = read-out: serum amyloid A (SAA), SAA1 (gene 6288); test: BSK_CASM3C_SAA: BioMAP Diversity Plus: CASM3C Assay for serum amyloid A (SAA) Biomarker Activity (AID 2283049); details: primary human coronary artery smooth muscle cells; actives raise or lower the signal;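 note: SAA protein level quantified by ELISA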
# [11] = BSK_CASM3C_SRB: Viability Assessment in the BioMAP Diversity Plus: CASM3C Assay (AID 2283050); details: primary human coronary artery smooth muscle cells;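 note: total protein by SRB staining as cytotoxicity measure in parallel cultures; cells exposed to compound for 24 h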
# [12] = read-out: Thrombomodulin, THBD (gene 7056); test: BSK_CASM3C_Thrombomodulin: BioMAP Diversity Plus: CASM3C Assay for Thrombomodulin Biomarker Activity (AID 2283051); details: primary human coronary artery smooth muscle cells; actives raise or lower the signal;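 note: thrombomodulin protein level measured by ELISA 24 h after dosing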
# [13] = read-out: Tissue Factor, F3 (gene 2152); test: BSK_CASM3C_TissueFactor: BioMAP Diversity Plus: CASM3C Assay for Tissue Factor Biomarker Activity (AID 2283052); details: primary human coronary artery smooth muscle cells; actives raise or lower the signal;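 note: cell surface tissue factor protein level read by ELISA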
# [14] = read-out: Interferon-gamma inducible Protein 10 (IP10), CXCL10 (gene 3627); test: BSK_hDFCGF_IP10: BioMAP Diversity Plus: hDFCGF Assay for Interferon-gamma inducible Protein 10 (IP10) Biomarker Activity (AID 2283053); details: primary human foreskin fibroblasts; actives raise or lower the signal
# Method in brief: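 Cells: human dermal foreskin fibroblasts. Exposure: 24 h post-dosing. Detection: IP-10 ELISA, with values expressed against DMSO controls and fitted in both directions.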
# [15] = read-out: Urokinase-type plasminogen activator receptor (uPAR), PLAUR (gene 5329); test: BSK_CASM3C_uPAR: BioMAP Diversity Plus: CASM3C Assay for Urokinase-type plasminogen activator receptor (uPAR) Biomarker Activity (AID 2283054); details: primary human coronary artery smooth muscle cells; actives raise or lower the signal;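 note: cell-surface uPAR protein level quantified by ELISA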
# [16] = read-out: Vascular cell adhesion molecule 1 (VCAM1), VCAM1 (gene 7412); test: BSK_CASM3C_VCAM1: BioMAP Diversity Plus: CASM3C Assay for Vascular cell adhesion molecule 1 (VCAM1) Biomarker Activity (AID 2283055); details: primary human coronary artery smooth muscle cells; actives raise or lower the signal;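 note: VCAM-1 protein level quantified by ELISA on the cells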
# [17] = read-out: Collagen III, COL3A1 (gene 1281); test: BSK_hDFCGF_CollagenIII: BioMAP Diversity Plus: hDFCGF Assay for Collagen III Biomarker Activity (AID 2283056); details: primary human foreskin fibroblasts; actives raise or lower the signal
# Method in brief: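 Cells: human foreskin fibroblasts, primary. Dosing followed by 24 h incubation, then ELISA for collagen III. Both increases and decreases scored relative to DMSO.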
# [18] = read-out: Epidermal growth factor receptor (EGFR), EGFR (gene 1956); test: BSK_hDFCGF_EGFR: BioMAP Diversity Plus: hDFCGF Assay for Epidermal growth factor receptor (EGFR) Biomarker Activity (AID 2283057); details: primary human foreskin fibroblasts; actives raise or lower the signal
# Method in brief: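 Dosing human primary skin fibroblasts, then measuring surface EGFR by ELISA at 24 h, gives the endpoint; gains and losses relative to DMSO were fitted in both directions.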
# [19] = read-out: Interleukin-8 (IL8), CXCL8 (gene 3576); test: BSK_hDFCGF_IL8: BioMAP Diversity Plus: hDFCGF Assay for Interleukin-8 (IL8) Biomarker Activity (AID 2283058); details: primary human foreskin fibroblasts; actives raise or lower the signal
# Method in brief: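 IL-8 levels from compound-treated primary human fibroblasts were read by ELISA at 24 h, with DMSO serving as baseline for bidirectional fitting.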
# [20] = BSK_hDFCGF_Proliferation: Cell Proliferation Assessment in the BioMAP Diversity Plus: hDFCGF Assay (AID 2283059); details: primary human foreskin fibroblasts;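 note: curves fitted for both rise and fall of signal versus DMSO baseline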
# Method in brief: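 Sub-confluent human foreskin fibroblast cultures receive test chemical […]. Relative cell number is quantified by sulforhodamine B staining (0.1%, after 10% TCA fixation) at 560 nm, with bidirectional fitting referenced to DMSO.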
structure (smiles),measurement,setting,value
NCC(F)(F)C(F)(F)C(F)(F)C(F)(F)C(F)(F)C(F)(F)F,outcome,[1],inactive
same,outcome,[2],inactive
same,outcome,[3],inactive
same,outcome,[4],inactive
same,outcome,[5],inactive
same,outcome,[6],inactive
same,outcome,[7],inactive
same,outcome,[8],inactive
same,outcome,[9],inactive
same,outcome,[10],inactive
same,outcome,[11],inactive
same,outcome,[12],inactive
same,outcome,[13],inactive
same,outcome,[14],inactive
same,outcome,[15],inactive
same,outcome,[16],inactive
same,outcome,[17],inactive
same,outcome,[18],inactive
same,outcome,[19],inactive
same,outcome,[20],inactive
Cc1cnccn1,outcome,[1],inactive
same,outcome,[2],inactive
same,outcome,[3],inactive
same,outcome,[4],inactive
same,outcome,[5],inactive
same,outcome,[6],inactive
same,outcome,[7],inactive
same,AC50,[8],196 nM (active)
same,outcome,[9],inactive
same,outcome,[10],inactive
same,outcome,[11],inactive
same,outcome,[12],inactive
same,outcome,[13],inactive
same,outcome,[14],inactive
same,outcome,[15],inactive
same,outcome,[16],inactive
same,outcome,[17],inactive
same,outcome,[18],inactive
same,outcome,[19],inactive
same,outcome,[20],inactive
OCC(F)(F)C(F)(F)C(F)(F)C(F)(F)C(F)(F)C(F)(F)C(F)(F)C(F)(F)CO,outcome,[1],inactive
same,outcome,[2],inactive
same,outcome,[3],inactive
same,outcome,[4],inactive
same,outcome,[5],inactive
same,outcome,[6],inactive
same,outcome,[7],inactive
same,AC50,[8],49.9 µM (active) and 45.4 µM (active)
same,outcome,[9],inactive
same,outcome,[10],inactive
same,AC50,[11],43.2 µM (active)
same,outcome,[11],inactive
same,outcome,[12],inactive
same,outcome,[13],inactive
same,AC50,[14],44.9 µM (active) and 44.5 µM (active)
same,outcome,[15],inactive
same,AC50,[16],40.9 µM (active)
same,outcome,[16],inactive
same,AC50,[17],30 µM (active) and 42.7 µM (active)
same,AC50,[18],47.8 µM (active) and 48.7 µM (active)
same,AC50,[19],48 µM (active)
same,outcome,[19],inactive
same,AC50,[20],39.8 µM (active) and 47.9 µM (active)
NC(O)(C(F)(F)F)C(F)(F)F,outcome,[1],inactive
same,outcome,[2],inactive
same,outcome,[3],inactive
same,outcome,[4],inactive
same,AC50,[5],43.4 µM (active)
same,outcome,[5],inactive
same,outcome,[6],inactive
same,outcome,[7],inactive
same,outcome,[8],inactive
same,outcome,[9],inactive
same,outcome,[10],inactive
same,outcome,[11],inactive
same,outcome,[12],inactive
same,outcome,[13],inactive
same,outcome,[14],inactive
same,outcome,[15],inactive
same,outcome,[16],inactive
same,outcome,[17],inactive
same,outcome,[18],inactive
same,outcome,[19],inactive
same,outcome,[20],inactive
OCCCC(F)(F)C(F)(F)C(F)(F)C(F)(F)C(F)(F)C(F)(F)C(F)(F)C(F)(F)F,outcome,[1],inactive
same,AC50,[2],49.7 µM (active) and 47.2 µM (active)
same,AC50,[3],38.9 µM (active) and 35.8 µM (active)
same,AC50,[4],50.3 µM (active) and 50.6 µM (active)
same,AC50,[5],29.1 µM (active) and 35.6 µM (active)
same,AC50,[6],43.9 µM (active) and 45.4 µM (active)
same,AC50,[7],41.6 µM (active) and 42.8 µM (active)
same,AC50,[8],21 µM (active) and 39.5 µM (active)
same,AC50,[9],46.8 µM (active) and 44.5 µM (active)
same,AC50,[10],45.1 µM (active) and 40.2 µM (active)
same,AC50,[11],32 µM (active) and 48.6 µM (active)
same,AC50,[12],7.67 µM (active)
same,outcome,[12],inactive
same,AC50,[13],25.4 µM (active)
same,outcome,[13],inactive
same,AC50,[14],9.54 µM (active) and 7.81 µM (active)
same,AC50,[15],46.1 µM (active) and 51.2 µM (active)
same,AC50,[16],37.4 µM (active) and 30 µM (active)
same,AC50,[17],10.7 µM (active) and 9.75 µM (active)
same,AC50,[18],3.16 µM (active) and 3.2 µM (active)
same,AC50,[19],15.9 µM (active) and 12 µM (active)
same,AC50,[20],3.28 µM (active) and 4.77 µM (active)
